In PubChem BioAssay (NCI):
About 83,000 compounds went through this panel and 20% of them were active in at least one assay; those are over-represented in the sample as a whole.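 Testing used 96-well plates and a 48-hour single-concentration exposure. Example: -40 means 40% of the starting cells died.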 Unmarked numbers belong to inactive results. Activity calls are given as the source filed them. Rule for the calls: active = growth percent below 10; inactive = the rest.

Assays:
Assay in all cases: NCI-60 one-dose screen, 48 h (100 = growth as untreated, 0 = no growth, -100 = all killed)
Details in all cases: 10 µM unless noted
HCT-15 colon = system: HCT-15 colon
HT29 colon = system: HT29 colon
SNB-75 CNS = system: SNB-75 CNS
SNB-19 CNS = system: SNB-19 CNS
U251 CNS = system: U251 CNS
PC-3 prostate = system: PC-3 prostate
SK-MEL-5 melanoma = system: SK-MEL-5 melanoma
UACC-62 melanoma = system: UACC-62 melanoma
LOX IMVI melanoma = system: LOX IMVI melanoma
SK-MEL-28 melanoma = system: SK-MEL-28 melanoma

| Structure (SMILES) | growth (HCT-15 colon) | growth (HT29 colon) | growth (SNB-75 CNS) | growth (SNB-19 CNS) | growth (U251 CNS) | growth (PC-3 prostate) | growth (SK-MEL-5 melanoma) | growth (UACC-62 melanoma) | growth (LOX IMVI melanoma) | growth (SK-MEL-28 melanoma) |
| --- | --- | --- | --- | --- | --- | --- | --- | --- | --- | --- |
| Nc1nc(-c2cccc([N+](=O)[O-])c2)c(N=Nc2ccccc2Cl)s1 | 48.9% | 87.1% | 76.8% | 82% | 43.9% | 64.9% | 80.8% | 71.6% | 25.3% | – |
| CS(=O)c1nccc(-c2c(-c3ccc(F)c(OCCc4ccccc4)c3)nc3sccn23)n1 (stereo not given) | 65.4% | 59.9% | 106% | 86.6% | 106% | 64.6% | 100% | 93.8% | 72.1% | 87.8% |
| C/C=C/[C@@H]1C=C[C@@H]2C[C@H](C)CC[C@H]2[C@]1(C)/C(O)=C1/C(=O)[C@H](CO)N(C)C1=O | 39.4% | 61.9% | 75.5% | 43.2% | 47% | 45.7% | 52.4% | 46.9% | 53.5% | – |
| COc1ccc(Cn2cc3c(c2-c2cc(OC)c(OC)c(OC)c2)CCCc2cnoc2-3)cc1N | 26.8% | 14.6% | -14.5% (active) | 28.7% | 32.6% | 35.5% | 23.1% | 41.5% | 45.1% | – |
| N#C/C(=C\c1ccc(Cl)cc1Cl)C(N)=O | 87.7% | 106% | 90.2% | 97.6% | 95.5% | 92.5% | 101% | 96.8% | 97.3% | – |
| O=C(Nc1cccc(-c2nc(-c3ccc(NC(=O)c4cccs4)cc3Cl)no2)c1)Nc1ccc(NC(=O)C2CC2)c(C(F)(F)F)c1 | 0.554% (active) | -11.2% (active) | -66.4% (active) | -17.7% (active) | -49.7% (active) | -56.3% (active) | -90.7% (active) | -73.8% (active) | -87.1% (active) | – |
| COc1ccc(S(=O)(=O)n2cc(C=O)c3ccccc32)c(OC)c1 | 40% | 107% | 75.3% | 85% | 52.8% | 66.3% | 67.3% | 63.1% | 64.3% | – |
| N#C/C(=C\c1ccc2ccccc2c1)C(=O)Nc1sc2c(c1C#N)CCC2 | 99% | 121% | 102% | 98.9% | 99% | 98.1% | 98% | 90.3% | 95.6% | – |
| Cn1cc(-c2nn3c(=O)cc(-c4ccccc4)nc3s2)c2cc(F)ccc21 | 29.6% | 33.3% | 30.9% | 65.6% | 48.5% | 34.8% | 43.8% | 33.9% | 59.3% | – |
| CCOC(=O)C1=C(C)Nc2nc3ccccc3n2C1c1ccccc1 (stereo not given) | 90.8% | 97.9% | 99.1% | 97.8% | 101% | 97.7% | 99.3% | 85.7% | 90.4% | – |
| Nc1nc(N)c2c(n1)NC(c1ccc(Cl)cc1)CC(c1ccc(Nc3nc(NCCO)nc(Nc4ccc(Cl)cc4)n3)cc1)=N2 (stereo not given) | 1.91% (active) | -21.8% (active) | 77.9% | 17.2% | -35.6% (active) | 44.1% | 48.4% | 91.2% | -90% (active) | 103% |
| O=C1Nc2ccc(Cl)cc2/C1=C/c1ccc(OCc2ccc(F)cc2)cc1 | 87.8% | 99.4% | 89.7% | 99.1% | 95.4% | 93.6% | 105% | 90.8% | 92.8% | – |
| O=C(CSc1nnc(-c2ccc(Cl)cc2)n1-c1ccccc1)Nc1ccc(F)cc1 | 94.6% | 87% | 117% | 59.7% | 6.66% (active) | 99.9% | 96.4% | 82.4% | – | – |
| CS(=O)(=O)c1nccc(-c2c(-c3ccc(F)c(OCc4ccc(F)cc4)c3)nc3sccn23)n1 | 70% | 85.5% | 106% | 75.4% | 100% | -17.3% (active) | 96.7% | 81.1% | 19.9% | – |
| CS(=O)(=O)c1nccc(-c2c(-c3ccc(F)c(OCCc4ccc(F)cc4)c3)nc3sccn23)n1 | -0.659% (active) | 7.43% (active) | 67.8% | 0.358% (active) | 71.4% | -62.2% (active) | 92.1% | 57.9% | 51.5% | – |
| CS(=O)(=O)c1nccc(-c2c(-c3ccc(F)c(OCc4ccccc4)c3)nc3sccn23)n1 | 79.1% | 103% | 103% | 96.7% | 107% | -11.3% (active) | 96.2% | 87% | – | – |
| COc1ccc2c(C3=C(c4cn(C)c5ccccc45)C(=O)NC3=O)coc2c1 | 20% | 6.25% (active) | 17.6% | 37.9% | 15.8% | 21.9% | 42.4% | 29.5% | 34.8% | – |
| CS(=O)c1nccc(-c2c(-c3ccc(F)c(OCCc4ccc(F)cc4)c3)nc3sccn23)n1 (stereo not given) | 11.7% | 7.84% (active) | 88.7% | 70.8% | 92.6% | 60.5% | 99.1% | 86% | 19.9% | – |
| CC1(C)CC[C@]2(C(=O)N3CCCNCC3)CC[C@]3(C)C(=CC[C@@H]4[C@@]5(C)CCC(=O)C(C)(C)[C@@H]5CC[C@]43C)[C@H]2C1 | 103% | 102% | 124% | 98% | 100% | 88.2% | 102% | 89.6% | 97.2% | – |
| CCCCCCCCCC[C@@H](C)[C@@H]1CC(=O)N[C@H]([C@@H](C)O)C(=O)N[C@@H](C)C(=O)N[C@H](C)C(=O)N[C@@H](CCC(N)=O)C(=O)N[C@H](Cc2ccc(O)cc2)C(=O)N[C@@H](C(C)CC)C(=O)O1 (stereo not given in full) | 101% | 68.3% | 52.5% | 51.9% | 51.6% | 39% | 48.1% | 92.4% | 71.2% | 82.5% |
| c1ccc(-c2c(-c3ccccc3)[n+](Cc3ccc4ccccc4c3)c(-c3ccccc3)n2Cc2ccc3ccccc3c2)cc1 | -81.7% (active) | -70.1% (active) | -78.4% (active) | -94.9% (active) | -78.8% (active) | -87.3% (active) | -99.1% (active) | -88.6% (active) | -89.8% (active) | – |
| O=C1c2c(c3c4cccnc4[nH]c3c3ccc4ccccc4c23)C(=O)N1CCN1CCOCC1 | 47.5% | 53.3% | 68% | 55.6% | 51.6% | 62.1% | 43.9% | 57.7% | – | – |
| O=C(N/N=C\c1ccc(Cl)cc1)c1ccc2nc(-c3ccc(Br)cc3)[nH]c2c1 | -25.2% (active) | -52% (active) | 49.9% | 5.18% (active) | -70.6% (active) | -23.7% (active) | 22.2% | 8.2% (active) | -80.5% (active) | -14.7% (active) |
| O=c1cc(-c2ccccc2)nc2sc(-c3c[nH]c4ccc(Br)cc34)nn12 | 91.6% | 102% | 108% | 88.4% | 100% | 85.4% | 98.9% | 87.4% | 102% | – |
| CCc1ccc(NC(=O)N[C@@H](Cc2cccc(C)c2)C(=O)N[C@@H]2C(=O)N3CCC[C@H]3C(=O)N3CCCC[C@H]3C(=O)N[C@@H](CO)C(=O)N3C[C@H](C)C[C@H]3C(=O)O[C@H]2C)c(F)c1 | 15.5% | 33.5% | 20.4% | 28.3% | 31.7% | 17.8% | -29.3% (active) | 25.9% | 32.8% | – |
| COC1=C(c2ccccc2)C(=O)C(OC)=C(c2ccccc2)C1=O | 97.6% | 95% | 56% | 101% | 91.6% | 96.2% | 103% | 97.1% | 95.2% | – |
